Results on eight compounds are retold here after publication PMC5540273 (PLoS ONE, 2017).

A value given as a limit tells only on which side of the number the result lay.
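Also: kd values determined as follow-up on hits from a single-replicate KINOMEscan panel screen.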

The subject of one assay is TNNI3K.
For orientation: Kd means the free concentration of one partner at which half of the binding sites on the other are occupied at equilibrium, for simple one-to-one binding. In the case of `Nc1nc(-c2ccccc2F)c(-c2ccnc3ccccc23)s1` [GW560459], the Kd is over 10000 nM.
The same measure, in the same setting: the value for `COc1ccc(Nc2nccc(N3CCC(NS(=O)(=O)c4ccc(NC(C)=O)cc4)C3)n2)cc1` (stereo not shown) [GSK1379729] was over 10000 nM; that for `Nc1ncnc2c1ncn2-c1cccc(F)c1` [SKF-97560] was over 10000 nM.

For another assay, the system named is TYK2(JH1domain-catalytic).
On to `COc1ccc(Nc2nccc(N3CCC(NS(=O)(=O)c4ccc(NC(C)=O)cc4)C3)n2)cc1` (stereo not shown) [GSK1379729], for which the affinity, expressed as Kd, was 86 nM.
Still for that read-out and setting: the value for `COc1cccc(-n2cnc3c(N)ncnc32)c1` [SKF-97416] was over 10000 nM; that for `COc1cc(Nc2nccc(N3CCC(NC(=O)C4COc5ccccc5O4)C3)n2)cc(OC)c1OC` (stereo not shown) [GSK1379761] was 1500 nM.

The test system of the next assay is T1, VPS34.
T1 construct: gene PIK3C3
Consider `COc1ccc(Nc2nccc(N3CCC(NS(=O)(=O)c4ccc(NC(C)=O)cc4)C3)n2)cc1` (stereo not shown) [GSK1379729], for which binding was put at a Kd of 97 nM. In other words, the double-digit nanomolar range.
On the same count and under the same terms, the value for `Cc1nn2c(=O)cc(N3CCOCC3)nc2n1Cc1cccc(Cl)c1Cl` [GSK2342769] was 0.43 nM; that for `Cc1ccccc1COc1cc(-n2cnc3cc(Cl)ccc32)sc1C(N)=O` [GW813349] was over 10000 nM; that for `O=c1cc(N2CCOCC2)nc2n(Cc3ccc(F)c(Cl)c3)ccn12` [GSK2297099] was 15 nM.
